Screens from PubChem.
A selection: hits, their analogues and other compounds. The true share with any hit is near 19%.
DT40 TDP1 CPT: qHTS for Inhibitors of human tyrosyl-DNA phosphodiesterase 1 (TDP1): qHTS in cells in presence of CPT. chicken DT40 Tdp1-/-;hTDP1 cells + 20 nM CPT, ATP luminescence, 48 h. Potency, µM (doses to about 46.2 µM), hits mostly inhibitors. hit rate 12% among 420,000. AID 686979, 2013; also: nearly all actives have a fitted effect of over 55% in size
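Cell growth measured by CellTiter-Glo luminescence after a minimum 48 h, 37 C compound exposure with 20 nM CPT in Tdp1-knockout DT40 cells stably expressing hTDP1, seeded 400/well; qHTS titration format.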
TGFb SMAD3 inh: qHTS for Inhibitors of TGF-b; hit rate 1.2% among 410,000; Potency, µM (series often up to 46.1 µM), most hits filed as inhibitors; HepG2 CAGA-GFP TGF-b/SMAD3 reporter, GFP fluorescence, 18 h; TGF-beta stimulated, 500 pg/mL final; also: nearly all actives have a fitted effect of over 65% in size
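Inhibition was scored as loss of TGF-beta-induced (500 pg/mL final, 18 hours, 37 degrees C) GFP in HEPG2 cells carrying a CAGA-GFP reporter, in DMEM with 1% FBS. Well GFP was summed per cell; Activity was normalised to unstimulated and stimulated DMSO wells, then concentration-response fitting.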
HepG2 viability: qHTS for Inhibitors of TGF-b: Cytotox Counterscreen. Potency, µM (doses to about 46.1 µM), most hits filed as cytotoxic. hit rate 0.76% among 410,000. HepG2 CAGA-GFP viability, ATP luminescence, 18 h
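HepG2 CAGA-GFP cells (1000/well, DMEM with 1% FBS) received compound, then TGF-beta at 500 pg/mL final, and were incubated 18 hours at 37 degrees C. Viability was read by CellTiter-Glo luminescence. Media-only wells were set as complete cell-killing and DMSO as no toxicity.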
TDP1 cell noCPT: qHTS for Inhibitors of human tyrosyl-DNA phosphodiesterase 1 (TDP1): qHTS in cells in absence of CPT | DT40 Tdp1-/- hTDP1 cells, no CPT, ATP luminescence, 48 h | Potency, µM (highest dose often 46.2 µM), hits mostly inhibitors | hit rate 15% among 420,000 | AID 686978, 2013; also: nearly all actives have a fitted effect of over 55% in size
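DT40 Tdp1-/-;hTDP1 cells, no CPT (DMSO vehicle only), 400 cells/well; compounds pin-transferred; ≥48 hr, 37 °C; CellTiter-Glo 30 min RT dark, luminescence read.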
IL-1B inflam inh: qHTS for Inhibitors of Inflammasome Signaling: IL-1-beta AlphaLISA Primary Screen; hit rate 4.7% among 360,000; activity change, % at 57.5 µM; THP-1 LPS/ATP IL-1B secretion, AlphaLISA, 16 h; stronger effect = lower value; in the data active = activity change below about -50%; inconclusive = mostly about -30% to -49%
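Secreted IL-1B measured by AlphaLISA bead assay after 16 h compound exposure of THP-1 cells; compounds (final up to 57.5 uM) added 1 h before LPS (250 ng/mL) and ATP (1.25 mM) stimulation; lower signal means less secretion.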
TDP1 block: qHTS Assay for Inhibitors of Tyrosyl-DNA Phosphodiesterase (TDP1) | Potency, µM (series often up to 130 µM), most hits filed as inhibitors | recombinant TDP1, AlphaScreen DNA substrate cleavage | hit rate 0.28% among 350,000; also: nearly all actives have a fitted effect of over 40% in size
Target sequence (Q9NUW8 whole entry, looked up): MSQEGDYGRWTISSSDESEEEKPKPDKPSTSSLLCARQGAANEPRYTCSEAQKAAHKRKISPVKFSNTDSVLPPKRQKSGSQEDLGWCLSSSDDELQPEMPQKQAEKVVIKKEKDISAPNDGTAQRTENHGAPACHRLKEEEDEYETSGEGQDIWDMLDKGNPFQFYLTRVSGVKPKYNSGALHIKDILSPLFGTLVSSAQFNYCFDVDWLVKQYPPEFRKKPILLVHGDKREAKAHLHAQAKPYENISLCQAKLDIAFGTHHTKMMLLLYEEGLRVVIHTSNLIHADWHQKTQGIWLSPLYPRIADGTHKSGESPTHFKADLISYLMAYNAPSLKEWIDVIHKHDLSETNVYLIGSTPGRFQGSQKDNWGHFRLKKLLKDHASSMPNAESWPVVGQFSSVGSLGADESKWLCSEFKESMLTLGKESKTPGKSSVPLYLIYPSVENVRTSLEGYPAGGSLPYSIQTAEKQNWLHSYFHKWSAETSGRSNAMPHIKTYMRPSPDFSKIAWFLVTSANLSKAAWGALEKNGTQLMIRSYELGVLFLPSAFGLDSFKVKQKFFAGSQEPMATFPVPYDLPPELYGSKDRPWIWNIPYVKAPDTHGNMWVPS
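Tdp1 1 nM final; 15 min RT w/ cpd; substrate 15 nM, 5 min; beads 10 ug/ml, 10 min; AlphaScreen read. Neg ctrl: no enzyme.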
A number is an active result; 0 = inactive; ? = inconclusive; - = not tested or not shown; [ ] = dose if it differs, or a comment. Unless noted, calls follow the shape of the dose curve; as a rule, active = well fitted curve in the direction sought with a large enough effect; inconclusive = small, poorly fitted or top-dose-only effect, or another doubt; inactive = no such curve, though single readings can be large; an effect the other way counts as inactive or inconclusive.

SMILES	DT40 TDP1 CPT	TGFb SMAD3 inh	HepG2 viability	TDP1 cell noCPT	IL-1B inflam inh	TDP1 block
CCOc1ccc(C2NC(=O)Cc3cc(OC)c(OC)cc32)cc1 (centres undefined)	0	0	0	0	0	-
CCOC(=O)c1c(-c2ccc(C)cc2)csc1NC(=O)c1nc(SC(C)C)ncc1Cl	0	0	0	0	-	0
O=C1CSc2ccc(S(=O)(=O)NCc3ccccc3Cl)cc2N1	0	0	0	0	0	0
CN1CCN(c2nnc(-c3cccs3)c3ccccc23)CC1	0	0	0	0	-54	0
O=C(Nc1ccc(-c2noc(CCc3ccccc3)n2)cc1)c1ccco1	18µM	?	0	?	0	0
CC(=O)N1CCCc2cc(S(=O)(=O)N3CCC(C(=O)Nc4ccc(C)cc4Cl)CC3)ccc21	15µM	0	0	16µM	-	0
CC1CCCC(NC(=O)C2N(CCCN3CCCC3)C(=O)C3C(C(=O)Nc4ccc(Cl)cc4)C4C=CC32O4)C1C (centres undefined)	0	0	0	?	-65.2	0
COC(=O)CCn1cnc2onc(-c3cc(F)cc(F)c3)c2c1=O	0	0	0	0	-	0
O=C(NCC1Cc2cccc(-c3cccnc3)c2O1)c1cc(-c2ccccc2)n[nH]1 (centres undefined)	0[9.04 µM]	-	-	?	-	-
CC(C)C(=O)N1CCN(c2c(Cl)cccc2[N+](=O)[O-])CC1	0	0	0	?	0	0
O=C(NCc1ccncc1)C(=O)Nc1nc(C23CC4CC(CC(C4)C2)C3)cs1	21µM	?	0	21µM	0	0
COc1ccc(CC2(CO)CCN(Cc3ccc4c(c3)CCO4)CC2)cc1	0	0	0	0	?	-
Cc1oc(-c2ccccc2Cl)nc1CS(=O)CC(=O)N1CCN(c2ccccc2)CC1 (centres undefined)	0	0	0	0	0	0
O=C(CCl)N(Cc1cc(=O)[nH]c2ccccc12)c1ccccc1	4.1µM	11µM	0	2.3µM	-78	-
COCCNC(=O)CCc1c(C)nc2c(c(C)nn2-c2ccc(C)cc2)c1C	?	0	0	18µM	0	0
CC(C)(C)Nc1nc(N2CCCC2)nc(N2CCCC2)n1	?	?	0	16µM	0	0
COc1ccc(C2CC(c3ccccc3)Nc3nc(NS(C)(=O)=O)nn32)cc1 (centres undefined)	0	0	0	0	0	0
N=c1n(CCN2CCCCC2)c2ccccc2n1CC(O)c1cccc(Br)c1 (centres undefined)	15µM	0	0	16µM	0	0
Cc1cc(NC(=O)CCN2CCN(C/C=C/c3ccccc3)CC2)ccc1Br	?	?	0	?	-81.6	-
O=C(NNCc1ccccc1)c1ccccn1	0	0	0	0	0	-
CCN(CC)S(=O)(=O)c1ccc(/C=C/C(=O)Nc2ccc(F)cc2F)cc1	?	0	0	13µM	0	0
CC1CN(C(=O)Nc2ccccc2)c2ccccc2-[n+]2ccsc21 (centres undefined)	3.7µM	0	0	12µM	0	0
NC(=O)NC(CC(=O)Nc1cccnc1)c1cccc(Br)c1 (centres undefined)	0	0	0	0	0	-
CCc1ccc(N(CC)C(=O)c2cn(C)c(=O)c3cc(OC)c(OC)cc23)cc1	?	0	0	?	-	0
CCN(CC)CCn1c2c(c(SCC(=O)Nc3nc4ccc(C)cc4s3)nc1=O)CCC2	6.5µM	0	0	5.8µM	0	-
SMILES	DT40 TDP1 CPT	TGFb SMAD3 inh	HepG2 viability	TDP1 cell noCPT	IL-1B inflam inh	TDP1 block
COc1ccc(C(=O)NCC(c2cccnc2)N2CCN(c3ccccc3OC)CC2)cc1 (centres undefined)	18.4µM	?	0	11.6µM	-	0
Cc1c(C)n(Cc2ccccc2)c2ccc(C(=O)OCCN(C)C)cc12	?	?	0	12µM	0	0
CN(C)S(=O)(=O)c1ccc(Cl)c(C(=O)Nc2ccccc2[N+](=O)[O-])c1	0	0	0	0	0	0
COc1ccc(Cl)cc1NC(=O)N1CCC2(CC1)Oc1ccccc1C(=O)N2Cc1ccc(F)cc1	?	0	0	?	-	0
CCOC(=O)c1c(C)sc2c1N(C(=O)CN(CC)CC)c1cc(Cl)ccc1S2	18.4µM	?	0	?	0	0
CSc1cccc(NC(=O)C2CCN(S(=O)(=O)c3ccc4[nH]c(=O)ccc4c3)CC2)c1	0	0	0	0	-	0
CC(=O)Nc1sc(N/N=C\c2ccccc2Cl)nc1-c1cccs1	16µM	0	0	18µM	0	0
O=c1c2cc(NC(=S)N3CCCC3)ccc2nc2n1CCCCC2	0	0	0	0	0	0
COc1cccc(C(=O)C2=NN(C(C)=O)CC2c2ccco2)c1 (centres undefined)	0	0	0	0	0	0
COc1cccc(NC(=O)COc2cc(O)c3c(c2)OC(C)(C)CC3=O)c1	?	0	0	?	0	-
O=C(c1ccco1)N1CCN(c2ncnc3c2[nH]c2ccc(Br)cc23)CC1	?	?	0	23µM	?	0
CC(C)Sc1ncc(Cl)c(C(=O)Nc2ccc(S(=O)(=O)N3CCCCC3C)cc2)n1 (centres undefined)	?	0	0	18µM	-	0
CC(=O)N1CCC2(CC1)OC(=O)C(C)=C2C(=O)NCc1cccc(Cl)c1	0	0	0	0	-	0
CSc1cccc(NS(=O)(=O)c2cn(C)c(C)n2)c1	0	0	0	?	-	0
CCCNC(=O)c1oc2ccc3c(c2c1C)C(=O)CC(C)(C)O3	0	0	0	?	?	0
CC(C)N(C(=O)[C@H]1C[C@H](CC(=O)NCc2cccc(C(F)(F)F)c2)C(=O)N2CCc3c([nH]c4cc(-c5ccco5)ccc34)[C@]12C)C(C)C	?	?	0	?	-67	0
COC(=O)c1sc2ccccc2c1S(=O)(=O)N1CCN(c2ccc(C(C)=O)cc2)CC1	16µM	0	0	?	-	0
